Assay [1] has as its target Glucocorticoid receptor (Homo sapiens) (UniProt P04150). The assay is described as follows: ATG_GR_TRANS: Attagene TRANS-FACTORIAL HepG2 Assay for human Glucocorticoid Receptor (GR) (AID 2282978; active means hit-call score of the fitted dose curve at least 0.9, where 1 is the maximum;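 further: activators score as hits since higher reporter transcript over DMSO is fitted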). The following applies: HepG2 Attagene TRANS GR reporter, mRNA transcription. In short, it runs like this:
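HepG2 cells transiently transfected with multiplexed reporter units in which chimeric NR-GAL4 proteins drive GAL4-UAS reporters; 24 h compound exposure. Reporter mRNA measured by RT-PCR, 6-FAM labelling, HpaI digestion and capillary electrophoresis; gain-of-signal fitted versus DMSO.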

Assay [2] has as its target Bile acid receptor (Homo sapiens) (UniProt Q96RI1). The assay is described as follows: ATG_FXR_TRANS: Attagene TRANS-FACTORIAL HepG2 Assay for Farnesoid X Receptor (FXR) (AID 2282979; active means hit-call score of the fitted dose curve at least 0.9, where 1 is the maximum;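 further: hits raise reporter mRNA above DMSO so AC50 marks FXR activation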). The following applies: HepG2 Attagene TRANS FXR-GAL4 reporter transcription. The method, boiled down:
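Chimeric FXR-GAL4 activity in transiently transfected human HepG2 liver cells is scored as induction of reporter mRNA after 24 h of dosing. Detection uses RT-PCR with fluorescent labelling and capillary electrophoresis, with DMSO serving as baseline.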

The target in assay [3] is Oxysterols receptor LXR-alpha (Homo sapiens) (UniProt Q13133). The assay is described as follows: ATG_LXRa_TRANS: Attagene TRANS-FACTORIAL HepG2 Assay for human Liver X Receptor alpha (LXRa) (AID 2282980; active means hit-call score of the fitted dose curve at least 0.9, where 1 is the maximum). The following applies: HepG2 Attagene TRANS reporter, LXRa transactivation. In short, it runs like this:
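Transient HepG2 transfectants, 24 h dosing, RT-PCR/CE mRNA reporter quantitation; gain-of-signal vs DMSO.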

The target of assay [4] is Oxysterols receptor LXR-beta (Homo sapiens) (UniProt P55055). The assay is described as follows: ATG_LXRb_TRANS: Attagene TRANS-FACTORIAL HepG2 Assay for human Liver X Receptor beta (LXRb) (AID 2282981; active means hit-call score of the fitted dose curve at least 0.9, where 1 is the maximum). The note with it: HepG2 Attagene TRANS GAL4-LXRb reporter, mRNA. The method, boiled down: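 Gain-of-signal mRNA reporter endpoint, DMSO as negative control. Transiently transfected HepG2 cells carrying the NR-Gal4 chimera and GAL4-UAS reporter units were treated 24 h; transcripts quantified by RT-PCR and capillary electrophoresis fluorescence.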

The target in assay [5] is Hepatocyte nuclear factor 4-alpha (Homo sapiens) (UniProt P41235). The assay is described as follows: ATG_HNF4a_TRANS: Attagene TRANS-FACTORIAL HepG2 Assay for human Hepatocyte Nuclear Factor 4 alpha (HNF4a) (AID 2282982; active means hit-call score of the fitted dose curve at least 0.9, where 1 is the maximum). The following applies: HepG2 HNF4a transactivation reporter, mRNA readout. The method, boiled down: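 Gain-of-signal mRNA induction, relative to DMSO vehicle, was read after 24 h compound treatment of HepG2 cells bearing transfected GAL4-UAS reporters. Detection used RT-PCR, 6-FAM primer extension and capillary electrophoresis.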
Sequence of Hepatocyte nuclear factor 4-alpha (Homo sapiens) (P41235 whole entry, looked up, the tested form may be a part): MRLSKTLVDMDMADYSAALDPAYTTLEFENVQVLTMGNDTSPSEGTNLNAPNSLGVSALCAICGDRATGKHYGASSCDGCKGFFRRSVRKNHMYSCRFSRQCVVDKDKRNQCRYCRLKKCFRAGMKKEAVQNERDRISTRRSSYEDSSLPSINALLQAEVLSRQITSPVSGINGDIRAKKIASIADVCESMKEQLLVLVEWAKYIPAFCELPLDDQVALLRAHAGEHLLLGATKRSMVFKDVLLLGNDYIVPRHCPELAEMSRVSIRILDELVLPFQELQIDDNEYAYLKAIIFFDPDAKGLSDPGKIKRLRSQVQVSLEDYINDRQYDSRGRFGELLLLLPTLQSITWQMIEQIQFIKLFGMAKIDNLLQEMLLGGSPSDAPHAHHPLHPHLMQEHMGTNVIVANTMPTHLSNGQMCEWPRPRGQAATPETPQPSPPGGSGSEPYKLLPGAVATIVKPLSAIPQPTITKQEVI

Assay [6] can be described thus: ATG_M_06_TRANS: Attagene TRANS-FACTORIAL HepG2 Assay for M06 Transcription Factor (Internal Marker) (AID 2282983; active means hit-call score of the fitted dose curve at least 0.9, where 1 is the maximum). The following applies: HepG2 Attagene TRANS M06 internal marker reporter. In short, it runs like this:
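Measured by capillary electrophoresis of fluorescently labelled RT-PCR products, this endpoint reflects reporter mRNA in HepG2 cells harbouring exogenous NR-GAL4 reporter constructs after 24 h exposure, with DMSO as baseline.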

The nature of assay [7]: ATG_M_32_TRANS: Attagene TRANS-FACTORIAL HepG2 Assay for M32 Transcription Factor (Internal Marker) (AID 2282984; active means hit-call score of the fitted dose curve at least 0.9, where 1 is the maximum;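 further: transcript level of a background control reporter unit measured by RT-PCR and capillary electrophoresis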). The note with it: HepG2 Attagene TRANS M32 internal marker reporter. In short, it runs like this: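 Capillary electrophoresis of 6-FAM-labelled reporter fragments gives the signal; data fitted for gain over DMSO negative control. Source: HepG2 cells bearing transient multiple reporter transcription units, 24 h exposure.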

Assay [8] has as its target Nuclear receptor subfamily 4 group A member 2 (Homo sapiens) (UniProt P43354). The assay is described as follows: ATG_NURR1_TRANS: Attagene TRANS-FACTORIAL HepG2 Assay for human Nuclear Receptor Related Protein 1 (NURR1) (AID 2282985; active means hit-call score of the fitted dose curve at least 0.9, where 1 is the maximum). The note with it: HepG2 Attagene TRANS reporter, mRNA readout. The method, boiled down:
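HepG2 / transient MRTU transfection / 24 h compound exposure / RT-PCR + CE fluorescence of reporter mRNA / gain-of-signal vs DMSO.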

For assay [9], the target named is Transcriptional activator Myb (Homo sapiens) (UniProt P10242). As to the kind of experiment: ATG_Myb_CIS: Attagene CIS-FACTORIAL HepG2 Assay for human Myeloblastosis (Myb) Proto-Oncogene Transcription Factor (AID 2282986). The following applies: HepG2 Attagene CIS-FACTORIAL Myb reporter transcription; actives raise or lower the signal. The method, boiled down: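 HepG2 cells were transiently transfected with cis-regulated multiple reporter transcription units reflecting endogenous Myb activity, then exposed to compound for 24 hours. Reporter mRNA was measured by RT-PCR with capillary electrophoresis; bidirectional fitting versus DMSO baseline.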
Sequence of Transcriptional activator Myb (Homo sapiens) (P10242 whole entry, looked up): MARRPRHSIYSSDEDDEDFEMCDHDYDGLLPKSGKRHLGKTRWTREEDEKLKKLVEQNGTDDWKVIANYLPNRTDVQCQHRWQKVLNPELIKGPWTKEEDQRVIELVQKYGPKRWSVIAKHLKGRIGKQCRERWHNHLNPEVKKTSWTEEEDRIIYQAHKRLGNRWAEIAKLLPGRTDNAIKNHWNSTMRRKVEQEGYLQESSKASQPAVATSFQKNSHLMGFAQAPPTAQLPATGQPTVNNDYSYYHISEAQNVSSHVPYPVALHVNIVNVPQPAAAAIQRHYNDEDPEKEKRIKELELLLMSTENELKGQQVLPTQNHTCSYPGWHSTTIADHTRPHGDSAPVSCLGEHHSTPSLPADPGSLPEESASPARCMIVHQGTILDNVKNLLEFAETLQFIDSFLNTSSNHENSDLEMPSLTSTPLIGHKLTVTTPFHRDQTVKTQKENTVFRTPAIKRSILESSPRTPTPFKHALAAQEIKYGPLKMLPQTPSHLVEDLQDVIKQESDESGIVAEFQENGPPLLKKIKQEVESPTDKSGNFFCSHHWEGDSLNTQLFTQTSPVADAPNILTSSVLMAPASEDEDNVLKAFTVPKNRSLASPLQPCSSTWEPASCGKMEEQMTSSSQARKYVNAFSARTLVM

The target in assay [10] is Nuclear respiratory factor 1 (Homo sapiens) (UniProt Q16656). The assay is described as follows: ATG_NRF1_CIS: Attagene CIS-FACTORIAL HepG2 Assay for human Nuclear Respiratory Factor 1 (NRF1) Orphan Gene (AID 2282987). The note with it: HepG2 NRF1 cis-element reporter, Attagene multiplex; actives raise or lower the signal. In short, it runs like this: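 HepG2 cells transiently transfected with multiple reporter transcription units under cis-regulatory promoter control, so endogenous transcription-factor activity is read. After 24 h compound exposure, reporter mRNA quantified by RT-PCR, fluorescent labelling, HpaI digestion and capillary electrophoresis; bidirectional fitting versus DMSO.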
Sequence of Nuclear respiratory factor 1 (Homo sapiens) (Q16656 whole entry, looked up): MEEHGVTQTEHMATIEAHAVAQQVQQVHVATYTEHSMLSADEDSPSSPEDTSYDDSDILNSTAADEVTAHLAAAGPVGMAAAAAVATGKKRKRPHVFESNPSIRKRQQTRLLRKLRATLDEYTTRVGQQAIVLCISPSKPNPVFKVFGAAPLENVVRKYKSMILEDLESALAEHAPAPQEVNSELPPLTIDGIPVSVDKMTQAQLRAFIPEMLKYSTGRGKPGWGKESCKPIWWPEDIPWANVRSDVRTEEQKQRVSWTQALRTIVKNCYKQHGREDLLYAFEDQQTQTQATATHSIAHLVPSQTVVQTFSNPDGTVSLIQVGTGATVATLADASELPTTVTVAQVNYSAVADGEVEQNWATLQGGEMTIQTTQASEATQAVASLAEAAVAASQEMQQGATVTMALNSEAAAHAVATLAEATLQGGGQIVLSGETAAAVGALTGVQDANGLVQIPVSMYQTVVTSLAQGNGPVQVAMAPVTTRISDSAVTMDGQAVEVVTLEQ

The nature of assay [11]: ATG_NFI_CIS: Attagene CIS-FACTORIAL HepG2 Assay for human Nuclear Factor I (NFI) (AID 2282989). The note with it: HepG2 cis-regulatory reporter, NFI response element transcription; actives raise or lower the signal. The method, boiled down: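 After transient transfection of HepG2 with cis-promoter reporter constructs and 24 h dosing, RNA is reverse-transcribed, amplified, 6-FAM end-labelled and HpaI-digested before capillary analysis. Bidirectional curve fitting against DMSO.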

The target in assay [12] is Myc proto-oncogene protein (Homo sapiens) (UniProt P01106). The assay is described as follows: ATG_Myc_CIS: Attagene CIS-FACTORIAL HepG2 Assay for human Myelocytomatosis (Myc) Proto-Oncogene Transcription Factor (AID 2282990). The note with it: HepG2, Attagene cis-reporter transcription factor activity; actives raise or lower the signal. The method, boiled down: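 Transiently transfected HepG2 cells bearing cis-promoter reporter units for endogenous transcription factors; 24 h exposure. Reporter mRNA measured by RT-PCR, 6-FAM primer extension, HpaI cut and capillary electrophoresis; bidirectional fit relative to DMSO.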
Sequence of Myc proto-oncogene protein (Homo sapiens) (P01106 whole entry, looked up): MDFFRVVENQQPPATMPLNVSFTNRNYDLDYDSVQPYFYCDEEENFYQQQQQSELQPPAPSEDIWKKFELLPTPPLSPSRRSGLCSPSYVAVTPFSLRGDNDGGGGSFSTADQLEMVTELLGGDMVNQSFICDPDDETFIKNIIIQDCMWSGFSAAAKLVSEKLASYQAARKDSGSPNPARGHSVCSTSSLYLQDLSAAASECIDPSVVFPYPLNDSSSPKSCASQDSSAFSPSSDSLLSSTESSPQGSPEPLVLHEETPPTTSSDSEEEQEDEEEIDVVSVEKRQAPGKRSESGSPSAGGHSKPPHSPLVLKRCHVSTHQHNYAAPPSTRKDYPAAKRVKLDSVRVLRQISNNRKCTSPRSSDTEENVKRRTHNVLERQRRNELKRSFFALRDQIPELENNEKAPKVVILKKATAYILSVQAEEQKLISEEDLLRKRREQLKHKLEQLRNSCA

A short description of assay [13]: ATG_NF_kB_CIS: Attagene CIS-FACTORIAL HepG2 Assay for human Nuclear Factor Kappa B (NF-kB) (AID 2282991). The following applies: HepG2 Attagene cis-factorial NF-kB reporter mRNA; actives raise or lower the signal. In short, it runs like this:
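HepG2 cells transiently transfected with multiplexed cis-element reporter units measuring endogenous transcription factor activity; reporter mRNA read 24 h after dosing by RT-PCR, fluorescent labelling, HpaI digestion and capillary electrophoresis. Bidirectional fit against DMSO baseline.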

A short description of assay [14]: ATG_NRF2_ARE_CIS: Attagene CIS-FACTORIAL HepG2 Assay for human Nuclear Factor Erythroid 2 Related Factor 2 (NFR2) response to Antioxidant Response Elements (ARE) (AID 2282992). The note with it: HepG2 Attagene ARE/NRF2 reporter, transcription factor activity; actives raise or lower the signal. The method, boiled down:
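Transient MRTU transfection of HepG2; 24 h compound exposure; TriZol RNA, RT with oligo(dT), PCR, 6-FAM primer extension, HpaI cut, CE. Bidirectional fit vs DMSO.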

Assay [15] can be described thus: ATG_Oct_MLP_CIS: Attagene CIS-FACTORIAL HepG2 Assay for human Octamer-Binding Transcription Factor (Oct) (AID 2282993). The note with it: HepG2 Attagene cis-factorial Oct reporter, mRNA; actives raise or lower the signal. The method, boiled down:
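Cells of the HepG2 line express promoter-controlled reporter sequences whose mRNA levels, after 24 h treatment, are measured by RT-PCR and capillary electrophoresis. Increases and decreases are scored relative to DMSO.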

In assay [16] the target is Cellular tumor antigen p53 (Homo sapiens) (UniProt P04637). As to the kind of experiment: ATG_p53_CIS: Attagene CIS-FACTORIAL HepG2 Assay for human p53 Transcription Factor (AID 2282994). The following applies: HepG2 p53 cis-element reporter, Attagene mRNA; actives raise or lower the signal. In short, it runs like this: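 HepG2, transient MRTU transfection (cis promoter elements, endogenous TFs); 24 h dosing; RNA isolation, RT-PCR, 6-FAM primer extension, HpaI digest, CE fluorescence; bidirectional fit vs DMSO.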
Sequence of Cellular tumor antigen p53 (Homo sapiens) (P04637 whole entry, looked up): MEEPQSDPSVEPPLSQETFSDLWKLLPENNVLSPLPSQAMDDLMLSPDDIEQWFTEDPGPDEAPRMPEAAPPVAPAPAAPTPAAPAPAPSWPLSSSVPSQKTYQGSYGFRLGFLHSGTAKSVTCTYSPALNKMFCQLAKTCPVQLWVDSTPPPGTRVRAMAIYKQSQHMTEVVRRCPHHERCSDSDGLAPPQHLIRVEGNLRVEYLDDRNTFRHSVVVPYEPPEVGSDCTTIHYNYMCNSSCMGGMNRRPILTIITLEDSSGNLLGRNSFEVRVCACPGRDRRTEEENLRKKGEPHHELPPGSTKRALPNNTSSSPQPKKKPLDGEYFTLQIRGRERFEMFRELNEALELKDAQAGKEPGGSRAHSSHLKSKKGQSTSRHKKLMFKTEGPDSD

Assay [17] can be described thus: BSK_3C_TissueFactor: BioMAP Diversity Plus: 3C Assay for Tissue Factor Biomarker Activity (AID 2282997). The note with it: BioMAP 3C HUVEC, tissue factor biomarker readout; actives raise or lower the signal. In short, it runs like this: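 Values derive from bidirectional curve fitting against DMSO of Tissue Factor ELISA signals, taken 24 h after dosing primary human umbilical vein endothelial cells.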

The nature of assay [18]: BSK_3C_uPAR: BioMAP Diversity Plus: 3C Assay for Urokinase-type plasminogen activator receptor (uPAR) Biomarker Activity (AID 2282998). The note with it: BioMAP 3C HUVEC, uPAR biomarker ELISA; actives raise or lower the signal. The method, boiled down: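 Endothelial primary cells of human umbilical vein origin received test chemical; 24 h later uPAR was assayed by ELISA. Fitting was bidirectional, DMSO as negative control.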
A general note: ELISA stands for enzyme-linked immunosorbent assay.

The nature of assay [19]: BSK_3C_VCAM1: BioMAP Diversity Plus: 3C Assay for Vascular cell adhesion molecule 1 (VCAM1) Biomarker Activity (AID 2282999). The note with it: BioMAP 3C HUVEC, VCAM1 ELISA, cytokine-stimulated; actives raise or lower the signal. The method, boiled down:
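Human umbilical vein endothelial cells (3C system), biomarker read by ELISA 24 h after dosing; bidirectional fit against DMSO baseline. Cytotoxicity tracked by SRB total-protein staining in parallel cultures at biomarker time.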

Results filed as inconclusive are left out. Activity calls are given as the source filed them. How the source made its calls, unless noted: active means hit-call score of the fitted dose curve at least 0.9, where 1 is the maximum; inactive means score below 0.9.

Sequence of Nuclear receptor subfamily 4 group A member 2 (Homo sapiens) (P43354 whole entry, looked up): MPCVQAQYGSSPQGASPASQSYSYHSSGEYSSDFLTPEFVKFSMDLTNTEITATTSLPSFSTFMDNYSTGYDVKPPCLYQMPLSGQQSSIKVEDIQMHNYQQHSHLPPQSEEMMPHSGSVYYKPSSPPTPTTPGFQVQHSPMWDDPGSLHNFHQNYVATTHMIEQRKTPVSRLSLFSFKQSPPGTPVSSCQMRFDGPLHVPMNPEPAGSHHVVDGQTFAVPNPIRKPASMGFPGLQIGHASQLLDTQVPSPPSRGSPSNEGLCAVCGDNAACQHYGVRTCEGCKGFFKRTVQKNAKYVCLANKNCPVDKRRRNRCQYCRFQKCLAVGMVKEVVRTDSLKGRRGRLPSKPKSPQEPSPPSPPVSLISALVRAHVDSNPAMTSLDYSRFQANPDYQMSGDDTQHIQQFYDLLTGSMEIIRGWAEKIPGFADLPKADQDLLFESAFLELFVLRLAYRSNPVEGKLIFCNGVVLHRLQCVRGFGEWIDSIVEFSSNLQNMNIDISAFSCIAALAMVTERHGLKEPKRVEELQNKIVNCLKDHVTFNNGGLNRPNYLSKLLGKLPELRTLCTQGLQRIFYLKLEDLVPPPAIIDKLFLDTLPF
Sequence of Bile acid receptor (Homo sapiens) (Q96RI1 whole entry, looked up, the tested form may be a part): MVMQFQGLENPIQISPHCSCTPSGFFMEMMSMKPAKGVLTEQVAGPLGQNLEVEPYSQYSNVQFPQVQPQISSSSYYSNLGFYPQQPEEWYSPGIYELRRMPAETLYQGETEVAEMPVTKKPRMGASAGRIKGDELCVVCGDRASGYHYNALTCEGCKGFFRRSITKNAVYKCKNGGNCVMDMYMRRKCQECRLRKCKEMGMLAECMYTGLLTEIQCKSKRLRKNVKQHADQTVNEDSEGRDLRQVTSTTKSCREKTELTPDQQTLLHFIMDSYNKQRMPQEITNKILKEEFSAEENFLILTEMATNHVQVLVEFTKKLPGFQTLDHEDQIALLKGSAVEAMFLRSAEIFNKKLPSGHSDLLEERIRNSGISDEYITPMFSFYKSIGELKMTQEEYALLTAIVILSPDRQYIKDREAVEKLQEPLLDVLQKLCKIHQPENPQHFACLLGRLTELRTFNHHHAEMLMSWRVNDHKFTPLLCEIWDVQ
Sequence of Glucocorticoid receptor (Homo sapiens) (P04150 whole entry, looked up, the tested form may be a part): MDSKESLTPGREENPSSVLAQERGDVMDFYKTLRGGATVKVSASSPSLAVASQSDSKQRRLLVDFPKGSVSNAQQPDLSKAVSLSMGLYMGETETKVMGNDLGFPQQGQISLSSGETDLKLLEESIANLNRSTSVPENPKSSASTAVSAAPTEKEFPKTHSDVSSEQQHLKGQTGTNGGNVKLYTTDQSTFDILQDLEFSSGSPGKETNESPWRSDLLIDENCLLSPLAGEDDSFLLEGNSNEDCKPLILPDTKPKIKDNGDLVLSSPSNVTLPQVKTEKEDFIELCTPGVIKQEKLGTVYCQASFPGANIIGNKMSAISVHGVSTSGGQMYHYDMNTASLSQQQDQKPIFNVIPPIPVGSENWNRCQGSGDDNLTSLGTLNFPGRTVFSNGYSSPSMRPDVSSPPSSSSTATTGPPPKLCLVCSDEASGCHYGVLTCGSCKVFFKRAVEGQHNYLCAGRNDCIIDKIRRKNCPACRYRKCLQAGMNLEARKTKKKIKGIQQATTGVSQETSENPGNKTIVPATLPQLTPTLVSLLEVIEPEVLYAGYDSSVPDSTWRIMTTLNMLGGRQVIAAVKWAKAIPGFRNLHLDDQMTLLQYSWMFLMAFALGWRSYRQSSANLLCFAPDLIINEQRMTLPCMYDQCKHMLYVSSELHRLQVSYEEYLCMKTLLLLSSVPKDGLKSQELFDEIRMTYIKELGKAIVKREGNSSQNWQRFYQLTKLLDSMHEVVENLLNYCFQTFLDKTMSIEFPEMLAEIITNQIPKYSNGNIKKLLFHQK
Sequence of Oxysterols receptor LXR-alpha (Homo sapiens) (Q13133 whole entry, looked up): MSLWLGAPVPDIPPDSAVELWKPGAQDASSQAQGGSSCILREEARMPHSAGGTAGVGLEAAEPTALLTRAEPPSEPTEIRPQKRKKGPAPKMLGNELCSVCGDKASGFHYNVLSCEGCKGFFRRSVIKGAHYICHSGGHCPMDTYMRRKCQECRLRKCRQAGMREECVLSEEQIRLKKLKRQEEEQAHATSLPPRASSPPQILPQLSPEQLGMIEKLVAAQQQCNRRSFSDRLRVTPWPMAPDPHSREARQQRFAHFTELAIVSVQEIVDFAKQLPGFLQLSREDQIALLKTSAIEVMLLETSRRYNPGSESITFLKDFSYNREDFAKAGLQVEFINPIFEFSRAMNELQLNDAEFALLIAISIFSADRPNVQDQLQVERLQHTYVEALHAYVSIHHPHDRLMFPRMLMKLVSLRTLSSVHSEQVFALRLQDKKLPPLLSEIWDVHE

Take `CCCCCCOC(C)=O`: the result in assay [1], in [2], in assay [3], in assay [4], in [5] and in assay [6] was inactive. In addition, the result in assay [7], in assay [8], in [9], in [10], in [11] and in assay [12] was inactive. Also, the molecule was classed as inactive in [13], in assay [14], in [15] and in assay [16].

As to `CCC=C(C)C=O`, the call in assay [1], in [2], in assay [4], in assay [7], in assay [8] and in assay [9] was inactive. The call in assay [10], in assay [11], in assay [12], in assay [13], in [15] and in assay [16] was inactive.

Regarding `O=S(=O)(O)c1cc(S(=O)(=O)O)c2c(N=Nc3ccccc3)c(O)ccc2c1`, the outcome in assay [1], in assay [2], in [3], in [4], in assay [6] and in assay [10] was inactive. The result in [11], in [12], in assay [13] and in [14] was inactive.

Take `O=C1OC2(c3ccc(O)cc3Oc3cc(O)ccc32)c2ccccc21`: the result in assay [1], in assay [2], in assay [3], in assay [5], in assay [6] and in assay [9] was inactive. Besides, the call in assay [10], in assay [11], in assay [12], in [14], in assay [15] and in assay [17] was inactive. Besides, the result in assay [18] and in [19] was inactive.

As to `CCCCCCCCCCCCCCCCCC(=O)OCCCCCCCCCCCCCC(C)C`, the outcome in [1], in assay [3], in [4], in assay [5], in assay [9] and in assay [10] was inactive. The molecule was classed as inactive in [11], in assay [13], in assay [14], in assay [15] and in assay [16].

By AC50 is commonly meant the concentration giving half of the maximal activity seen. Consider `CCC(C)(C)c1cc(O)c(C(C)(C)CC)cc1O`, for which the molecule was called inactive in assay [1], in [3], in assay [4], in [12] and in assay [15]. The AC50 in [2] is 3.06 µM (active); in assay [9], 9.69 µM (active); in assay [10] it was 12.3 µM (active); in assay [11], 5.78 µM (active); in assay [13], 60.4 µM (active); in assay [14], 3.81 µM (active). In addition, in assay [16], the AC50 is 33.4 µM (active).

Consider `NC(=O)c1cccnc1`, for which the result in [1], in [2], in assay [7], in assay [8], in assay [10] and in assay [12] was inactive. The call in [14], in assay [15] and in assay [16] was inactive.

For `CC(=O)c1ccc(O)cc1`, the molecule was classed as inactive in [1], in [2], in assay [3], in assay [5], in assay [9] and in assay [10]. The molecule was classed as inactive in [11], in assay [12], in assay [13], in assay [14], in [15] and in [16].

With `CCCc1ccc(O)cc1`, the call in assay [1], in [2], in assay [4], in assay [8], in assay [9] and in [10] was inactive. For the same molecule, the result in assay [11], in assay [13], in assay [15] and in assay [16] was inactive. The AC50 in [14] was 36 µM (active).
